We go through five molecules from PubChem BioAssay.

Activity calls are given as the source filed them.

One assay has as its target Albumin (Bos taurus) (UniProt P02769). Description: bovine serum albumin binders on microarray, profiling panel, artefact control for SMM control protein annotation, biochemical, small-molecule microarray, Alexa647 label, 635/667 nm fluorescence (AID 1118).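 Further: score merges 667 nm emission intensity and signal-to-noise per printed compound spot.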 The note with it: BSA-A647 binding, fluorescence 635 nm, higher = more signal.
Assay [1] in a line: small-molecule microarray binders of probe aXIP, primary screen, biochemical, NeuroSMM set, 635/667 nm fluorescence (AID 1119).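 Further: probe is the protein aXip251-270 applied at 1 µg/mL to compound-printed slides; binding of probe to printed compounds measured as 667 nm fluorescence plus signal to noise.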 The note with it: higher = more signal, called active from +8 up or from −8 down.
Assay [2] can be described thus: small-molecule binders of probe aNOTCH3, primary screen, biochemical, small-molecule microarray, 635/667 nm fluorescence (AID 1120).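 Further: probe is a biotin-tagged antibody raised against NOTCH3 rather than NOTCH3 protein; score merges spot fluorescence near 667 nm with spot signal to noise.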 The note with it: higher = more signal.
The nature of assay [3]: small-molecule binders of probe aNOTCH2, primary screen, biochemical, small-molecule microarray, 635/667 nm fluorescence (AID 1121).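 Further: score merges feature fluorescence read at 667 nm with its signal to noise.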 Conditions: higher = more signal.
Assay [4] concerns the target Carbonic anhydrase 2 (Homo sapiens) (UniProt P00918). Description: CAII small-molecule binders, profiling panel, biochemical, small-molecule microarray, Alexa647-labelled CAII (AID 1122). The note with it: CAII-A647 binding fluorescence, higher = more signal.
Assay [5] in a line: COS7 lysate on small-molecule microarray, probe aHis, 635 nm (AID 1123).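 Further: z-score combines 667nm fluorescence intensity with signal-to-noise per printed compound spot.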 The note with it: COS7 cell lysate, fluorescence, higher = more signal.
A short description of assay [6]: compound binding in COS7 lysate, probe aLAP1, primary screen, cell lysate, small-molecule microarray (AID 1124).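 Further: lysate comes from COS7 cells expressing LAP1 and is applied at 0.3 µg/mL; score merges spot fluorescence near 667 nm with signal-to-noise over triplicate slides.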 The note with it: probe aLAP1, fluorescence, higher = more signal.
Another assay relates to Sam68 (KHDRBS1). Description: Sam68 small-molecule binders, primary screen, biochemical, small-molecule microarray, 635 nm fluorescence (AID 1125).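 Further: score merges 667 nm channel intensity with signal to noise over triplicate slides.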 The note with it: small-molecule microarray binding, higher = more signal.
Assay [7] deals with Chordin-like protein 2 (CHRDL2). Description: CHRDL2 small-molecule binders, primary screen, biochemical, small-molecule microarray, 635 nm fluorescence (AID 1126).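 Further: printed compound slides probed with Chrdl2 protein at 4 µg/mL for 1 h at 4 C; score merges 667 nm emission intensity with signal to noise over three replicate slides.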 The note with it: small-molecule microarray binding, fluorescence 635 nm; higher = more signal.
In assay [8] the target is Concanavalin-A (Canavalia ensiformis) (UniProt P02866). Briefly: ConA small-molecule binders, primary screen, artefact control for SMM control protein annotation, biochemical, small-molecule microarray, Alexa647 label, 635 nm (AID 1127).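 Further: z combines 667 nm emission intensity with signal-to-noise across three replicate slides.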 Conditions: ConA-A647 binding fluorescence, higher = more signal.
Concanavalin-A (Canavalia ensiformis), sequence (P02866 whole entry, looked up): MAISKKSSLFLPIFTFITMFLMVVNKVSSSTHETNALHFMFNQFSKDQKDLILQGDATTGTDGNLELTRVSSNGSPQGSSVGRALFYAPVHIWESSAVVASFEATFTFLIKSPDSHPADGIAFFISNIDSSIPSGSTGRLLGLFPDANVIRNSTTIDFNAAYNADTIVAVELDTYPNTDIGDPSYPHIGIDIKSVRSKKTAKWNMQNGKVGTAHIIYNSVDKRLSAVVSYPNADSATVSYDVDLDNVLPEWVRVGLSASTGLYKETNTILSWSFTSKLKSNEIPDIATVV
Assay [9] can be described thus: anti-His antibody binders, primary screen, artefact control for SMM control protein annotation, biochemical, small-molecule microarray, 635 nm fluorescence (AID 1128).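 Further: score merges feature fluorescence with signal-to-noise for each printed compound spot.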 Conditions: anti-His Alexa647 antibody binding, higher = more signal.
Assay [10] relates to Human papillomavirus type 1a E7 protein (residues 1-88). Briefly: HPV1a E7 small-molecule binders, primary screen, biochemical, small-molecule microarray, residues 1-88, 635 nm (AID 1129). The note with it: small-molecule microarray binding, fluorescence 635 nm; higher = more signal.
Assay [11] addresses Focal adhesion kinase 1 (Homo sapiens) (UniProt Q05397). Briefly: small-molecule microarray binders of FAK, primary screen, biochemical, 635/667 nm fluorescence, BSA, DTT (AID 1130).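 Further: composite of spot emission at 667 nm and signal to noise over triplicate slides.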 Conditions: PTK2 binding, 635 nm fluorescence, higher = more signal.
Assay [12] concerns Fibrinogen (Alexa647-labelled). Description: fibrinogen binders on compound microarrays, profiling panel, artefact control for SMM control-protein annotation, biochemical, small-molecule microarray, 635/667 nm fluorescence (AID 1131).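 Further: z-score merges 667 nm fluorescence with per-spot signal-to-noise over triplicate slides.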 The note with it: fibrinogen-A647 binding fluorescence, higher = more signal.
Assay [13] addresses Follistatin (Homo sapiens) (UniProt P19883). Description: follistatin binders on small-molecule microarrays, primary screen, biochemical, small-molecule microarray, 635/667 nm fluorescence (AID 1132). The note with it: FST binding, 635 nm fluorescence, higher = more signal.
Assay [14] has as its target Fibroblast growth factor 2 (Homo sapiens) (UniProt P09038). Description: FGF2 binders on small-molecule microarrays, primary screen, biochemical, small-molecule microarray, 635/667 nm fluorescence (AID 1133). Conditions: small-molecule microarray binding, FGF2, fluorescence 635/667; higher = more signal.
Assay [15] can be described thus: mitochondrial membrane potential change in A549 cells, profiling panel, cell-based, JC-1 fluorescence, basal, 24 h, 100 nL (AID 1138).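 Further: A549 lung adenocarcinoma cells under basal conditions with no added stimulus; test concentration not given here.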 Conditions: higher = more signal.
The next assay deals with Lefty1. Description: Lefty1 binders on small-molecule microarrays, primary screen, biochemical, small-molecule microarray, 635/667 nm fluorescence (AID 1139). Conditions: small-molecule microarray binding, fluorescence 635/667; higher = more signal.
In assay [16] the test system is wheat germ agglutinin (Triticum aestivum), Alexa647-labelled. Description: wheat germ agglutinin binders on compound microarrays, profiling panel, artefact control for SMM control-protein annotation, biochemical, small-molecule microarray, 635/667 nm fluorescence (AID 1140).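 Further: score merges 667 nm feature emission with signal to noise over triplicate slides.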 Conditions: WGA-A647 binding, 635 nm fluorescence, higher = more signal.
The target in assay [17] is Luciferin 4-monooxygenase (Photinus pyralis) (UniProt P08659). Description: firefly luciferase enzyme inhibitors, primary screen, biochemical, luminescence, purified enzyme, 2006 set (AID 1141).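 Further: cell-free assay with purified firefly luciferase at 100 ng per well in PBS; test concentration not given here.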 The note with it: SteadyGlo luminescence, 30 min, higher = more signal, called active from +8 up or from −8 down.
Luciferin 4-monooxygenase (Photinus pyralis), sequence (P08659 whole entry, looked up): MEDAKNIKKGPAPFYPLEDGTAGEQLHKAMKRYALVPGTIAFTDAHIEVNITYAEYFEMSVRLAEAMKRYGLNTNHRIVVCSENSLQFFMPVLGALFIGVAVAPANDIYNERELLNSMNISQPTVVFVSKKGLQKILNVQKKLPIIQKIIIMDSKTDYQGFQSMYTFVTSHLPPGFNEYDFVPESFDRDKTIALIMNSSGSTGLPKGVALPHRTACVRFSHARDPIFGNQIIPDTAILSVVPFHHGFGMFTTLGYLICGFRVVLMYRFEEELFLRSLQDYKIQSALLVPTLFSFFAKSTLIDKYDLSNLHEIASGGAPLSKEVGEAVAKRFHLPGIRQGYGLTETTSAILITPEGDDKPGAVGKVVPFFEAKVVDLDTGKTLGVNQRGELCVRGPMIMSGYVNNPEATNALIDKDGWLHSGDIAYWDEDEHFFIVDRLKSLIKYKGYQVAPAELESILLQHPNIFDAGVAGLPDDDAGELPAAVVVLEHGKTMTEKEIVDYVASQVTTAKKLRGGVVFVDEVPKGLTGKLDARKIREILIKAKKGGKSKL

Albumin (Bos taurus), sequence (P02769 whole entry, looked up): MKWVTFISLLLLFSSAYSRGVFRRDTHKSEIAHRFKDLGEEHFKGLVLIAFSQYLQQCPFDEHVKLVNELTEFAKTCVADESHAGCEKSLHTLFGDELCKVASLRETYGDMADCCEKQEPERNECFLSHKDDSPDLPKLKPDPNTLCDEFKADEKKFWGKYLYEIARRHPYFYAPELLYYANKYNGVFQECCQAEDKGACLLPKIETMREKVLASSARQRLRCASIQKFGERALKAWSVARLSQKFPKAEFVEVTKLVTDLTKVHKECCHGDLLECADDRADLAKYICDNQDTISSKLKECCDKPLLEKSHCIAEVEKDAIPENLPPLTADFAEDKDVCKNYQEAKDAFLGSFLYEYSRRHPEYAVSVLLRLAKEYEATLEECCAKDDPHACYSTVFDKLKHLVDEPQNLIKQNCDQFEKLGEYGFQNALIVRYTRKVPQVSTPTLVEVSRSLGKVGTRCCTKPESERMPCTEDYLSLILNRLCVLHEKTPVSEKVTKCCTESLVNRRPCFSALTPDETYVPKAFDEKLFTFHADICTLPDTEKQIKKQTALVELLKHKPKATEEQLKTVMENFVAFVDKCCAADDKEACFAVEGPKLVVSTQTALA
Fibroblast growth factor 2 (Homo sapiens), sequence (P09038 whole entry, looked up): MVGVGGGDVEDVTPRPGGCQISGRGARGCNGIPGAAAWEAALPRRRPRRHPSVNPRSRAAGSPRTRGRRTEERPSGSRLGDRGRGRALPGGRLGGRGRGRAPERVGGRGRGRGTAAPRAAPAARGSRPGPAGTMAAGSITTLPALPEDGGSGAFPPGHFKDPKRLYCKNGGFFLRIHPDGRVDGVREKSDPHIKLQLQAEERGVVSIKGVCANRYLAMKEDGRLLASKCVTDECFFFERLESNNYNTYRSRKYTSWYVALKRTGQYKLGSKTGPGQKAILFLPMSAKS
Focal adhesion kinase 1 (Homo sapiens), sequence (Q05397 whole entry, looked up): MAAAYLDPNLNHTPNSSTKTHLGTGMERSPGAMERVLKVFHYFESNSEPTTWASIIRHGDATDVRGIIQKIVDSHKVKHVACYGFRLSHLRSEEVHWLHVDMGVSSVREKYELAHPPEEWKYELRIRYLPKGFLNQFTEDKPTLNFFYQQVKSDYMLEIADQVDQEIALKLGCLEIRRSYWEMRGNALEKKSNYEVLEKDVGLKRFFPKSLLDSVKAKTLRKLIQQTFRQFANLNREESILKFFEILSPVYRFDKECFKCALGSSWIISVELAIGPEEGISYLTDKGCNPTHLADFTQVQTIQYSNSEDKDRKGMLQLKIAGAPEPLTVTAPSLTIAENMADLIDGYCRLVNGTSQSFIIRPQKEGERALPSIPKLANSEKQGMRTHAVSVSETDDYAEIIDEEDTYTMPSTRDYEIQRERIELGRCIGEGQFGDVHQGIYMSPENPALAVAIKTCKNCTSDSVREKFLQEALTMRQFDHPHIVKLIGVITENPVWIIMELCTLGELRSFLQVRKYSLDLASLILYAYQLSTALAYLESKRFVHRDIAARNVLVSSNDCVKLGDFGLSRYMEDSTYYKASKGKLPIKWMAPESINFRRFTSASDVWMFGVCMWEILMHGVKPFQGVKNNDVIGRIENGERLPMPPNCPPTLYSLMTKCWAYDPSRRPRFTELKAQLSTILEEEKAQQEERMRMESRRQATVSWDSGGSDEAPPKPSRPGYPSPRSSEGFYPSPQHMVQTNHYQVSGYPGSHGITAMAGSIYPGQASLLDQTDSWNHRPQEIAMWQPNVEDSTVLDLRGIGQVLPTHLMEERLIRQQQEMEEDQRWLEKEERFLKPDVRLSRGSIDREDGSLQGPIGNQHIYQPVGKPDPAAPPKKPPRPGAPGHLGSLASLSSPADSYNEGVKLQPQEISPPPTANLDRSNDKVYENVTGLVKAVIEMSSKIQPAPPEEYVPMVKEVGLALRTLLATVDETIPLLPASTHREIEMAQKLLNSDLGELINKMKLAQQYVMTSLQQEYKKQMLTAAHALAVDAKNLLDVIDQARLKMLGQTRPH
Follistatin (Homo sapiens), sequence (P19883 whole entry, looked up): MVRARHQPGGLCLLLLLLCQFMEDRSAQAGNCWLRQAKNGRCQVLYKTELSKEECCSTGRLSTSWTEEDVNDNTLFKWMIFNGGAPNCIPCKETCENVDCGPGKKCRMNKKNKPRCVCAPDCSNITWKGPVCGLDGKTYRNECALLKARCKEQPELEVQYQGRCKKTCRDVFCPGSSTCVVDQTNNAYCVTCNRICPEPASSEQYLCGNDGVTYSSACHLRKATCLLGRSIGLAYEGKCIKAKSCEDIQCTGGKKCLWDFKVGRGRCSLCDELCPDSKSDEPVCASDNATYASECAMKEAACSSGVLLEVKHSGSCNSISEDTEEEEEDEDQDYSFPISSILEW

In the case of `CCCCCCCCCC(O)C1C=CC2C(=O)N(c3ccccc3)C(=O)C2N1Nc1cc(OC)c(OC)c(OC)c1` (stereo not given), the composite z-score with Albumin (Bos taurus) was 0.168; in [2] it was -0.0751; in assay [3], -0.14; in assay [4], 0.528; in assay [5] it was 2.25; in assay [6], -0.354. Moreover, the composite z-score in the assay on Sam68 (KHDRBS1) is 0.683; in assay [7] it was -0.919; in assay [8] it was 0.932; in assay [9] it was 0.374; in [10], 0.675; in [11] it was 0.636. Also, the composite z-score is 0.585 in assay [12]; 0.0214 in [13]; -1.09 in [14]; -0.312 with Lefty1; 0.172 in assay [16]. In addition, the composite Z-score in assay [1] is 0.182 (inactive). In addition, the z-score is -0.512 in assay [15] and -1.96 (inactive) in assay [17].
Take `C=CCOC(=O)[C@@H]1[C@H]2C(=O)O[C@H](c3ccccc3)[C@H](c3ccccc3)N2[C@H](c2ccc(OCCOC(=O)[C@@H]3C[C@@H]4C(=O)N[C@@H](CCCC[N+](C)(C)C)C(=O)N4[C@@H]3c3ccc(O)cc3)cc2)[C@@]12C(=O)Nc1ccc(I)cc12`: the composite z-score with Albumin (Bos taurus) was 0.118; in assay [2], 0.0282; in assay [3] it was -0.084; in assay [4] it was 0.473; in assay [5] it was 1.92; in assay [6], 0.417. The composite z-score came out at 1.29 with Sam68 (KHDRBS1); 0.841 in assay [7]; 0.756 in assay [8]; 2.68 in assay [9]; 1.15 in [10]; 0.67 in [11]. For the same molecule, the composite z-score in assay [12] was 0.412; in assay [13], 1.12; in [14], 1.24; in the assay with Lefty1, 1.08; in assay [16], 0.216. Moreover, the composite Z-score in assay [1] is -0.0092 (inactive). Further, the z-score in [15] is -1.76; in [17], -2.38 (inactive).
With `CC(CO)N1C(=O)[C@@H]2[C@H]3C(=O)OCC=C[C@H]3OC23C=CCN(Cn2nnc4ccccc42)C(=O)[C@@H]13` (stereo not given in full), the composite z-score with Albumin (Bos taurus) is -0.779; in [2], -0.256; in [3] it was -0.13; in [4], 0.419; in assay [5], 0.523; in [6] it was -0.199. Moreover, the composite z-score was -0.766 with Sam68 (KHDRBS1); -0.851 in assay [7]; -0.967 in assay [8]; -1.02 in assay [9]; -1.43 in assay [10]; -0.432 in assay [11]. Besides, the composite z-score is -0.8 in assay [12]; -0.72 in assay [13]; -0.358 in assay [14]; -0.406 with Lefty1; -0.596 in assay [16]. The composite Z-score in assay [1] is 0.6 (inactive). In addition, the z-score in [15] is -0.528; in assay [17] it was 0.27 (inactive).
Regarding `NCCCCCCNC(=O)[C@@H]1C[C@@H]2C(=O)N[C@@H](CCCCN)C(=O)N2[C@@H]1c1ccc(O)cc1`, the composite z-score with Albumin (Bos taurus) is -1.58; in assay [2] it was -0.0431; in assay [3], -0.0386; in assay [4] it was 0.782; in assay [5], 1.68; in assay [6] it was 1.18. In addition, the composite z-score in the assay with Sam68 (KHDRBS1) came to 0.762; in [7] it was 0.667; in assay [8] it was 0.0619; in [9], 1.91; in [10], 0.153; in assay [11] it was 0.353. For the same molecule, the composite z-score in [12] is -1.97; in assay [13] it was 0.998; in assay [14] it was 1; with Lefty1 it was 0.731; in assay [16], 0.961. For the same molecule, in [1], the composite Z-score was 1.7 (inactive). Further, the z-score is -0.903 in [15] and 0.715 (inactive) in [17].
For `C=CCNC(=O)[C@@H]1[C@H]2C(=O)O[C@H](c3ccccc3)[C@H](c3ccccc3)N2[C@H](c2ccc(O)cc2)[C@@]12C(=O)N(C(=O)OCCOC)c1ccc(C#CC3=CCCCC3)cc12`, the composite z-score with Albumin (Bos taurus) is 0.179; in [2], 0.138; in assay [3], -0.14; in [4] it was 0.32; in assay [5] it was 1.57; in [6], 0.354. In addition, the composite z-score in the assay on Sam68 (KHDRBS1) came out at 1.28; in assay [7] it was 0.673; in [8], 0.737; in assay [9], 1.11; in [10] it was 1.19; in assay [11], 0.664. In addition, the composite z-score was found to be 0.708 in [12]; 1.27 in assay [13]; 1.54 in [14]; 0.701 in the assay with Lefty1; 0.729 in assay [16]. The composite Z-score in [1] is 0.683 (inactive). Also, the figures for the z-score in [15] and in assay [17] were -0.22 and -0.959 (inactive), respectively.
